Assay results from PubChem BioAssay (NCATS).
Records with an inconclusive call do not appear. Where a call stands in place of a potency, no number is given. Activity calls are given as the source filed them. Calls follow the shape of the dose curve; as a rule, active = well fitted inhibition curve with a large enough effect; inconclusive = small, poorly fitted or top-dose-only effect; inactive = flat fitted curve, though single readings scatter.
Potency is read from the fitted curve at half-maximal effect.

Each compound was assayed on CP194 (assay: qHTS profiling for inhibitors of Plasmodium falciparum proliferation (AID 504749; also: nearly all actives have a fitted effect of over 60% in size)). Settings: P. falciparum in erythrocytes, SYBR Green DNA, 72 h; series mostly up to 28.7 µM.
How it was run: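 SYBR Green fluorescence (ex 485 nm, em 535 nm) reports parasite DNA after 72 h compound exposure of infected red cells at 0.3% parasitemia, 2.5% hematocrit; signal normalized to 0.29 uM artemisinin and vehicle wells.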
In the case of `NC(=O)N1c2ccccc2CC(=O)c2ccccc21`, the Potency is reported as “inactive”.
With `CNS(=O)(=O)Cc1ccc2[nH]cc(CCN(C)C)c2c1` the Potency was “inactive”.
`CCCc1cc(C(N)=S)ccn1` was tested, and the Potency was “inactive”.
For `CCCN[C@H]1CCc2nc(N)sc2C1`, the Potency was “inactive”.
With `COc1ccc(C(=O)CC(=O)c2ccc(C(C)(C)C)cc2)cc1` the Potency was “inactive”.
For `CC(C)Cn1cnc2c(N)nc3ccccc3c21`, the Potency was “inactive”.
In the case of `Nc1nc(N)nc(-c2cc(Cl)ccc2Cl)n1`, the Potency is reported as “inactive”.
For `OC(Cn1cncn1)(Cn1cncn1)c1ccc(F)cc1F`, the Potency was “inactive”.
In the case of `CC(C)OC(=O)C(C(=O)OC(C)C)=C1SC=CS1`, the Potency is reported as “inactive”.
With `NCCCC(O)(P(=O)(O)O)P(=O)(O)O` the Potency was “inactive”.
For `CC1=CC(=O)c2ccccc2C1=O`, the Potency was “inactive”.
`Nc1ccc(S(=O)(=O)Nc2ccccn2)cc1` was tested, and the Potency was “inactive”.
`Cc1noc(NS(=O)(=O)c2ccc(N)cc2)c1C` was tested, and the Potency was “inactive”.
For `O=c1cc(O)c(Cl)c[nH]1`, the Potency was “inactive”.
In the case of `Cn1nnc2c(C(N)=O)ncn2c1=O`, the Potency is reported as “inactive”.
With `CNC1CCCN(c2c(F)cc3c(=O)c(C(=O)O)cn(C4CC4)c3c2OC)C1` (configuration not stated) the Potency was “inactive”.
For `C#CCN[C@@H]1CCc2ccccc21`, the Potency was “inactive”.
`COc1cc(NCc2ccc3nc(N)nc(N)c3c2C)cc(OC)c1OC` was tested, and the Potency was 2690 nM (active).
With `N[C@@H](C(=O)N[C@@H]1C(=O)N2C(C(=O)O)=C(Cl)CS[C@H]12)c1ccccc1` the Potency was “inactive”.
`CN(C)CCc1c[nH]c2ccc(CS(=O)(=O)N3CCCC3)cc12` was tested, and the Potency was “inactive”.
With `C[C@]12C=CC(=O)C=C1CC[C@@H]1[C@@H]2C(=O)C[C@@]2(C)[C@H]1CC[C@]2(O)C(=O)CO` the Potency was “inactive”.
With `Nc1[nH]c(=O)ncc1F` the Potency was “inactive”.
